Rows were chosen to be rich in hits. Some 21% of all compounds tested hit in one or more screens of this group.
TDP1 cell CPT – qHTS for Inhibitors of human tyrosyl-DNA phosphodiesterase 1 (TDP1): qHTS in cells in presence of CPT. 420,000 compounds, 12% hits. chicken DT40 Tdp1-/-;hTDP1 cells + 20 nM CPT, ATP luminescence, 48 h. AID 686979, 2013. Potency, µM (series often up to 46.2 µM), usual class: inhibitors; also: nearly all actives have a fitted effect of over 55% in size
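Chicken DT40 Tdp1-/- cells complemented with human TDP1, 400 cells/well, exposed to compounds plus 20 nM camptothecin for at least 48 h at 37 C; viability read as ATP content by CellTiter-Glo luminescence.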
IL1B secr inh – qHTS for Inhibitors of Inflammasome Signaling: IL-1-beta AlphaLISA Primary Screen | THP-1 LPS/ATP IL-1B secretion, AlphaLISA, 16 h; hits give low values | activity change, % at 57.5 µM | 360,000 compounds, 4.7% hits | AID 743279, 2014; in the data active = activity change below about -50%; inconclusive = mostly about -30% to -49%
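Secreted IL-1B measured by AlphaLISA bead assay after 16 h compound exposure of THP-1 cells; compounds (final up to 57.5 uM) added 1 h before LPS (250 ng/mL) and ATP (1.25 mM) stimulation; lower signal means less secretion.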
RORg inh – qHTS for inhibitors of ROR gamma transcriptional activity. Drosophila S2 Gal4-RORgamma UAS-luciferase reporter, 20 h. Potency, µM (titrated, usually from 53.6 µM), hits mostly inhibitors. 310,000 compounds, 5.4% hits; also: nearly all actives have a fitted effect of over 60% in size
Target sequence (P51450 whole entry, looked up, the tested form may be a part): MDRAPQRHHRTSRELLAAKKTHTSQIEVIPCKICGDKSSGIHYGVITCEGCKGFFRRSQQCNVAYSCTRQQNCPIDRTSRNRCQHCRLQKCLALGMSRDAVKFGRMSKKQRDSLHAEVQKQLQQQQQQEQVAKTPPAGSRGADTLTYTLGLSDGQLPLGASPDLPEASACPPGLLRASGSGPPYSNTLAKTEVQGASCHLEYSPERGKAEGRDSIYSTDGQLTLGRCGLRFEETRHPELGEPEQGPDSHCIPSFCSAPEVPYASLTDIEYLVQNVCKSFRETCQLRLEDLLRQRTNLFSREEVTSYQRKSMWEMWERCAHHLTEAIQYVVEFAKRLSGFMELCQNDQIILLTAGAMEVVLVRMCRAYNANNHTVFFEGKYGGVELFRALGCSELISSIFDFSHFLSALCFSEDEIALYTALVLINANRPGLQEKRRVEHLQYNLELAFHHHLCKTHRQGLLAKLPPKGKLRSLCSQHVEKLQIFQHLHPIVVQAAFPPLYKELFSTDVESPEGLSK
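Using a luciferase readout, inhibitors were identified by reduced reporter activity in Drosophila cells coexpressing a copper-inducible Gal4–ROR gamma fusion and UAS-driven Photinus luciferase, incubated 20 hr after 700 uM copper sulfate.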
ELG1 repair inh – qHTS screen for small molecules that inhibit ELG1-dependent DNA repair in human embryonic kidney (HEK293T) cells expressing luciferase-tagged ELG1; HEK293T ELG1-luciferase reporter, luminescence, 16 h; DNA damage induced by 5-fluorouridine; Potency, µM (top dose mostly 46.1 µM), actives largely listed as inhibitors; 330,000 compounds, 2.3% hits; AID 504467, 2011; also: nearly all actives have a fitted effect of over 55% in size
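Luminescence from the luciferase reporter, measured 30 min after ONE-Glo reagent at room temperature, was the read-out. Beforehand, 2,000 cells per well were exposed for 16 hr at 37 °C to 5-fluorouridine together with compound or vehicle.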
Gal4-VP16 FLuc – VP16 counterscreen qHTS for inhibitors of ROR gamma transcriptional activity | 310,000 compounds, 3.5% hits | Drosophila S2 Gal4-VP16 UAS-luciferase, luminescence, 20 h | AID 2546, 2010 | Potency, µM (titrated, usually from 53.6 µM), most hits filed as inhibitors;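 also: Gal4-VP16 expression switched on by copper sulfate through the metallothionein promoter; nearly all actives have a fitted effect of over 50% in size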
DT40 TDP1 no CPT – qHTS for Inhibitors of human tyrosyl-DNA phosphodiesterase 1 (TDP1): qHTS in cells in absence of CPT; Potency, µM (highest dose often 46.2 µM), usual class: inhibitors; DT40 Tdp1-/- hTDP1 cells, no CPT, ATP luminescence, 48 h; 420,000 compounds, 15% hits; also: nearly all actives have a fitted effect of over 55% in size
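Readout: luminescence from CellTiter-Glo after 30 min in the dark at RT. Cells: DT40 Tdp1-/- with stable hTDP1, 400/well. Exposure: compounds alone, ≥48 hr, 37 °C.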
Hits are given with their value; n = inactive; u = inconclusive; x = no result shown; [ ] = remark or other dose. Unless noted, calls follow the shape of the dose curve; as a rule, active = well fitted curve in the direction sought with a large enough effect; inconclusive = small, poorly fitted or top-dose-only effect, or another doubt; inactive = no such curve, though single readings can be large; an effect the other way counts as inactive or inconclusive.

SMILES | TDP1 cell CPT | IL1B secr inh | RORg inh | ELG1 repair inh | Gal4-VP16 FLuc | DT40 TDP1 no CPT
CC1C(=NO)C(C)C(c2ccccc2)NC1c1ccccc1 (stereo not drawn) | n | n | n | n | n | n
COc1cc(NS(=O)(=O)c2ccc(Nc3nc(-c4ccccn4)cs3)cc2)nc(OC)n1 | n | n | n | n | n | n
O=S(=O)(c1ccccc1)N1CCC2(CCCN(c3ccccn3)C2)CC1 | u | x | n | x | n | 20.6µM
O=C(c1ccc([N+](=O)[O-])c(CS(=O)(=O)c2ccc(Cl)cc2)c1)N1CCCCC1 | n | n | n | n | n | u
CN(C)c1ccc(-c2cncnc2NCc2ccccc2)cc1 | n | x | u | x | n | n
O=C(CSc1ccc(-c2cccnc2)nn1)Nc1ccccc1 | n | n | n | n | n | n
CCc1cccc(C)c1NC(=S)N(CCN(C)C)C(C)c1ccco1 (stereo not drawn) | 18.4µM | n | u | n | n | u
O=C(NNc1ccccc1[N+](=O)[O-])Nc1cccc(Cl)c1 | 21µM | n | u | n | u | 15µM
O=C(NNC(=O)C1CC1c1ccccc1)c1ccccc1F (stereo not drawn) | n | n | n | n | n | n
Cc1ccc(CN2CCSc3ccc(C(=O)NCCc4ccccc4)cc32)cc1 | 23.1µM | x | x | x | x | 23.1µM
Cc1nc2ccc(S(=O)(=O)NC(CC(C)C)C(=O)NCc3ccc(Cl)cc3)cc2s1 (stereo not drawn) | u | x | x | x | x | n
CC(C)=CCC/C(C)=C/CO/N=C1/[C@H]2O[C@@H]2[C@@H](O)[C@H]2[C@H]1CCn1c(=O)n(-c3ccccc3)c(=O)n12 | x | x | n[10 µM] | x | n[10 µM] | x
CCOP(=O)(Nc1cccc2oc(=O)c3ccccc3c12)OCC | u | n | x | x | x | u
O=C(c1nn(Cc2ccccc2)c(=O)c2ccccc12)N1CCc2ccccc2C1 | n | n | n | u | n | 16µM
CN(C)/[N+]([O-])=N/Oc1cc(O/[N+]([O-])=N/N2CCCC2CO)c([N+](=O)[O-])cc1[N+](=O)[O-] (stereo not drawn) | x | x | n | x | n | x
O=C(c1ccc(S(=O)(=O)c2ccccc2Cl)c([N+](=O)[O-])c1)N1CCCCCC1 | 21µM | -73 | n | u | u | 18µM
CCOC(=O)C1CCN(S(=O)(=O)c2ccccc2[N+](=O)[O-])CC1 | n | n | x | x | x | n
COc1ccc2c(c1)c(/C=N/Nc1nc3ccccc3[nH]1)c(C)n2C | 21µM | -98 | 3.5µM | u | 16µM | u
CCc1ccnc(NS(=O)(=O)c2ccc3c(c2)CCO3)c1 | n | n | n | n | n | n
CCCCC1(C(=O)OC)NC(c2ccc(O)cc2)C2C(=O)N(c3ccccc3)C(=O)C21 (stereo not drawn) | n | n | n | u | n | n
O=C(NC(=S)N1CCCCC1CO)c1cccs1 (stereo not drawn) | n | n | x | n | x | n
CCSC1=NC2(CCN(C(=O)NC3CCCCC3)CC2)N=C1c1ccc(Cl)cc1 | n | x | x | x | x | n
CCCCN1CC[C@H]2C=CC[C@@H](C(=O)Nc3ccc(Cl)cc3Cl)[C@H]2C1=O | 16µM | n | x | x | x | u
CN(C)c1ccc(/C=C2\c3ccccc3C(=O)N2c2ccccc2)cn1 | 9.2µM | n | x | x | x | n
CNS(=O)(=O)c1cn(CC(=O)N2CCN(c3ccc(Cl)cc3)CC2)cc1S(=O)(=O)NC | 14.6µM | x | x | x | x | 13µM
SMILES | TDP1 cell CPT | IL1B secr inh | RORg inh | ELG1 repair inh | Gal4-VP16 FLuc | DT40 TDP1 no CPT
Cc1nc(NCc2c(F)cccc2F)sc1-c1ccn(CCN2CCOCC2)n1 | n | x | x | x | x | n
CC(C)CNC(=O)C1(C)CCCN1C(=O)c1cccnc1 (stereo not drawn) | n | n | x | x | x | n
CCCN(CC(=O)Nc1cccc(Br)c1)CC(=O)Nc1ccc(F)c(F)c1F | u | -92 | u | n | u | u
CC1(C(=O)NS(=O)(=O)c2ccc(Cl)cc2)CCN1C(=O)CCc1cccs1 (stereo not drawn) | n | n | x | x | x | n
N#CC1=C(N)Oc2c(ccc3ccccc23)C1c1cccs1 (stereo not drawn) | 0.56µM | n | n | u | n | 0.63µM
O=C1C=C(N2CCCCC2)C2(CCCCC2)O1 | n | n | n | n | n | n
CC(C)(C)C1CCC(OCC(O)CN2CCN(c3ccccc3)CC2)CC1 (stereo not drawn) | u | n | n | n | n | u
COc1cccc(NC(=O)c2oc3ccccc3c2NC(=O)C2CC2)c1 | u | n | n | 13µM | n | u
COc1cccc(CNc2ncnc3onc(C)c23)c1 | 13µM | x | x | x | x | 9.2µM
Cc1ccc(CN2C(=O)c3ccccc3Sc3ccc(C(=O)NCCN4CCOCC4)cc32)cc1 | u | n | n | u | n | u
O=C(Nc1cccc(C(F)(F)F)c1)Nc1nnc([C@@H]2C[C@H](O)[C@@H](CO)O2)s1 | 18µM | n | x | x | x | u
O=C(NCC1CCCO1)c1cc(S(=O)(=O)N2CCCCC2)ccc1Cl (stereo not drawn) | n | n | x | n | x | n
CC(=O)c1ccc(NC(=O)/C(Cl)=C/c2ccccc2)cc1 | n | -62.5 | n | u | u | n
CCC(=O)NNc1ncnc2c1cnn2-c1ccc(C)c(Cl)c1 | n | x | x | x | x | n
CCOC(=O)c1sc(NC(=O)CSC(=S)N2CCN(C)CC2)nc1C | 26µM | u | n | n | n | 18µM
CC1CN(c2nc3ccccn3c(=O)c2/C=C(\C#N)C(N)=O)CC(C)O1 (stereo not drawn) | n | -65.2 | n | n | n | n
Cc1c(/C(O)=C2\C(=O)C(=O)N(CCCN(C)C)C2c2ccco2)cnn1-c1ccccc1 (stereo not drawn) | n | n | x | x | x | n
Cn1c(=S)n(CCC(=O)O)c2ccccc21 | n | n | n | n | n | n
CCCCCCC[n+]1ccc(C)c2ccccc21 | 0.45µM | x | x | x | x | 0.45µM
O=C(Nc1cccnc1)c1cccs1 | 0.33µM | n | n | u | n | 0.37µM
